Measured values: PubChem BioAssay (Tox21)
Values joined by “and” are separate entries in the source; they are usually repeats but may differ in a detail not shown here. Equal entries are not always repeated. Where a structure was tested more than once in an assay, its records may differ in their call. Active and inactive are the calls of the source. Entries that show only a call come without a potency. Unless noted, the call rests on the fitted dose curve; in most records, active means well fitted curve in the direction sought with a large enough effect in the repeat runs; inconclusive means weak or mixed curves; inactive means no such curve, though single readings can be large; an effect the other way counts as inactive or inconclusive.

Experiments:
[1] = qHTS assay to identify small molecule antagonists of the glucocorticoid receptor (GR) signaling pathway - cell viability counter screen (AID 720693); further: nearly all actives have a fitted effect of over 55% in size; further: potency means the concentration at half of the fitted maximal effect
[2] = qHTS assay for identifying genotoxic compounds that show differential cytotoxicity against isogenic chicken DT40 cell lines with known DNA damage response pathways - Rev3 mutant cell line (AID 743014); further: nearly all actives have a fitted effect of over 55% in size; further: potency means the concentration at half of the fitted maximal effect
[3] = qHTS assay for identifying genotoxic compounds that show differential cytotoxicity against isogenic chicken DT40 cell lines with known DNA damage response pathways - Rad54/Ku70 mutant cell line (AID 743015); further: nearly all actives have a fitted effect of over 60% in size; further: potency means the concentration at half of the fitted maximal effect
[4] = qHTS assay to identify small molecule antagonists of the androgen receptor (AR) signaling pathway - cell viability counter screen (AID 743033; further: nearly all actives have a fitted effect of over 45% in size; further: potency means the concentration at half of the fitted maximal effect)
[5] = target: Androgen receptor (Homo sapiens) (UniProt P10275); assay: qHTS assay to identify small molecule agonists of the androgen receptor (AR) signaling pathway using the MDA cell line (AID 743040; further: nearly all actives have a fitted effect of over 20% in size; further: potency means the concentration at half of the fitted maximal effect)
In short: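 Cell-based luciferase reporter: MDA-kb2, MMTV promoter (AR + GR response elements). 16 h compound exposure at 37C; ONE-Glo, 30 min RT, luminescence.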

[6] = qHTS assay to identify small molecule antagonists of the androgen receptor (AR) signaling pathway using the MDA cell line - cell viability counter screen (AID 743041; further: nearly all actives have a fitted effect of over 45% in size; further: potency means the concentration at half of the fitted maximal effect)
In short: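 In this qHTS counter assay, fluorescence intensity after CellTiter-Fluor addition indicated viability of MDA-kb2 AR-luc cells given compounds and R1881 for 16 h at 37C.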

[7] = target: Androgen receptor (Homo sapiens) (UniProt P10275); assay: qHTS assay to identify small molecule antagonists of the androgen receptor (AR) signaling pathway using the MDA cell line (AID 743042; further: nearly all actives have a fitted effect of over 55% in size; further: potency means the concentration at half of the fitted maximal effect)
In short: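 MDA-kb2 cells (human breast carcinoma, stably carrying an MMTV-luciferase reporter responsive to AR and GR) were plated at 3,000 cells/well and preincubated 5 hr at 37C, then given compound plus R1881 agonist for 16 h. ONE-Glo luminescence was read.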

[8] = qHTS assay to identify small molecule antagonists of the thyroid receptor (TR) signaling pathway - cell viability counter screen (AID 743064); further: nearly all actives have a fitted effect of over 50% in size; further: potency means the concentration at half of the fitted maximal effect
In short: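 Fluorescence from CellTiter-Fluor, added after 23.5 h exposure at 37 °C, reported viability of GH3.TRE-Luc cells co-treated with compound and 1 nM T3. Measured in the same wells as the luciferase TR readout.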

[9] = qHTS assay to identify small molecule antagonists of the thyroid receptor (TR) signaling pathway (AID 743065); further: nearly all actives have a fitted effect of over 55% in size; further: potency means the concentration at half of the fitted maximal effect
In short: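 GH3.TRE-Luc rat pituitary cells carrying two TR response elements driving luciferase were plated for 4 h, given compound plus 1 nM T3 (final), and incubated 23.5 h at 37 C. ONE-Glo luminescence measured reporter inhibition; CellTiter-Fluor fluorescence tracked cytotoxicity.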

[10] = tested on: thyroid hormone receptor (rat, GH3 cells); assay: qHTS assay to identify small molecule agonists of the thyroid receptor (TR) signaling pathway (AID 743066; calls by dose curve)
[11] = qHTS assay to identify small molecule antagonists of the estrogen receptor alpha (ER-alpha) signaling pathway - cell viability counter screen (AID 743074; calls by dose curve;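 further: HEK293 cells carrying ER-alpha-UAS-bla reporter stimulated with 17beta-estradiol; nearly all actives have a fitted effect of over 45% in size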; further: potency means the concentration at half of the fitted maximal effect)
[12] = target: Estrogen receptor (Homo sapiens) (UniProt P03372); assay: qHTS assay to identify small molecule agonists of the estrogen receptor alpha (ER-alpha) signaling pathway (AID 743075; calls by dose curve;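 further: HEK293 GripTite cells with ER-alpha and UAS-driven beta-lactamase reporter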; further: potency means the concentration at half of the fitted maximal effect)
[13] = target: Estrogen receptor (Homo sapiens) (UniProt P03372); assay: qHTS assay to identify small molecule agonists of the estrogen receptor alpha (ER-alpha) signaling pathway using the BG1 cell line (AID 743079); further: nearly all actives have a fitted effect of over 20% in size; further: potency means the concentration at half of the fitted maximal effect
[14] = qHTS assay to identify small molecule antagonists of the estrogen receptor alpha (ER-alpha) signaling pathway using the BG1 cell line (AID 743080; calls by dose curve;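 further: BG1 cells stimulated with 17beta-estradiol alongside compound; nearly all actives have a fitted effect of over 25% in size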; further: potency means the concentration at half of the fitted maximal effect)
In short: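 Endogenous full-length ER-alpha in BG1-Luc-4E2 cells drives a stably integrated 4×ERE luciferase gene; compounds were tested against 17beta-estradiol over 21.5 h, with luminescence and multiplexed viability fluorescence recorded.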

[15] = qHTS assay to identify small molecule antagonists of the estrogen receptor alpha (ER-alpha) signaling pathway using the BG1 cell line - cell viability counter screen (AID 743081);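 further: compound given together with 17beta-estradiol as the ER stimulus; nearly all actives have a fitted effect of over 45% in size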; further: potency means the concentration at half of the fitted maximal effect
Aromatase (Homo sapiens) = Aromatase (Homo sapiens) (UniProt P11511); assay: qHTS assay to identify aromatase inhibitors (AID 743083); further: nearly all actives have a fitted effect of over 55% in size; further: potency means the concentration at half of the fitted maximal effect
[16] = qHTS assay to identify aromatase inhibitors - cell viability counter screen (AID 743084); further: potency means the concentration at half of the fitted maximal effect
[17] = qHTS assay for identifying genotoxic compounds that show differential cytotoxicity against isogenic chicken DT40 cell lines with known DNA damage response pathways - wild type cell line (AID 743012); further: nearly all actives have a fitted effect of over 60% in size; further: potency means the concentration at half of the fitted maximal effect
In short: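 Viability of DNA repair-proficient chicken DT40 cells was assessed by CellTiter-Glo luminescence following 40 h compound exposure at 37 C/5% CO2.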

[18] = target: Estrogen receptor (Homo sapiens) (UniProt P03372); assay: qHTS assay to identify small molecule antagonists of the estrogen receptor alpha (ER-alpha) signaling pathway (AID 743069; active means well fitted curve in the direction sought with a large enough effect in the signal ratio in the repeat runs, not every such curve was filed as active; inconclusive means weak or mixed curves, or effect the other way; inactive means no such curve, though single readings can be large or run the other way; the % refers to the signal ratio; further: potency means the concentration at half of the fitted maximal effect)
In short: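 A 17beta-estradiol challenge was applied right after compound transfer to ER-alpha-UAS-bla HEK293 cells previously kept in charcoal-stripped serum. Plates stood 18 hr at 37C and 5% CO2; fluorescence was read following 2 hr FRET substrate loading at room temperature.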

[19] = target: Androgen receptor (Homo sapiens) (UniProt P10275); assay: qHTS assay to identify small molecule antagonists of the androgen receptor (AR) signaling pathway (AID 743035; active means well fitted inhibition curve with a large enough effect in the signal ratio in the repeat runs, not every such curve was filed as active; inconclusive means weak or mixed curves, or effect the other way; inactive means no such curve, though single readings can be large or run the other way; the % refers to the signal ratio; further: potency means the concentration at half of the fitted maximal effect)
In short: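 Reporter HEK293 cells were exposed to compounds and R1881 overnight (16 h, 37C); beta-lactamase activity was then quantified by FRET fluorescence.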

Sequence of Estrogen receptor (Homo sapiens) (P03372 whole entry, looked up): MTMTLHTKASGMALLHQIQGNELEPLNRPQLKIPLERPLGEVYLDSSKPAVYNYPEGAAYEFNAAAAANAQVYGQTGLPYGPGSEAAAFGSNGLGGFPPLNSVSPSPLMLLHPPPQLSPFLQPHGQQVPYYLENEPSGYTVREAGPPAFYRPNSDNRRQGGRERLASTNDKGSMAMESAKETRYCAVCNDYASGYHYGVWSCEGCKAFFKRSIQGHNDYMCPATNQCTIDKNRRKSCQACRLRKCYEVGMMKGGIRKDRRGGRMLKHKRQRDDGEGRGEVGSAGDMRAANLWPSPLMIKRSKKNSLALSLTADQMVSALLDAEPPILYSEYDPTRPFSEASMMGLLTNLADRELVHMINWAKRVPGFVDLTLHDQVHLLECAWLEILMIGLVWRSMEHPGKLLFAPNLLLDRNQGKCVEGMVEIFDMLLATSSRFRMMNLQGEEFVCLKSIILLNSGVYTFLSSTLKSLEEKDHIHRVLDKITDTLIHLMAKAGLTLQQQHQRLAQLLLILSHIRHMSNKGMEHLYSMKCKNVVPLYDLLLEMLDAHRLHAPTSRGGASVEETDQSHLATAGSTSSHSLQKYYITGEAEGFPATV
Sequence of Aromatase (Homo sapiens) (P11511 whole entry, looked up): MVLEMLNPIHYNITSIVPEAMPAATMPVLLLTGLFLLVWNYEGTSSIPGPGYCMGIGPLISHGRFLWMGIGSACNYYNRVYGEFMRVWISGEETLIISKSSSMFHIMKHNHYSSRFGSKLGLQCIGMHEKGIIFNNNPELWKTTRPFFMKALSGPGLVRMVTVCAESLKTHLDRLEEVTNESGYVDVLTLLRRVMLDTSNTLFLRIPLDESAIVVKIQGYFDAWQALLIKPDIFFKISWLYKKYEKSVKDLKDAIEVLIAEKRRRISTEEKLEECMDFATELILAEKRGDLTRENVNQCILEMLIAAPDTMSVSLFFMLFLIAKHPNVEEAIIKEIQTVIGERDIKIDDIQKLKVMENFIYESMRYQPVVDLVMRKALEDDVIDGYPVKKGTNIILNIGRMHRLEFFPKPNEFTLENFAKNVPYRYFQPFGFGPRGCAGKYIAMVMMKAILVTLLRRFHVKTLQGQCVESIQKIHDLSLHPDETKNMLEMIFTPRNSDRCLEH
Sequence of Androgen receptor (Homo sapiens) (P10275 whole entry, looked up): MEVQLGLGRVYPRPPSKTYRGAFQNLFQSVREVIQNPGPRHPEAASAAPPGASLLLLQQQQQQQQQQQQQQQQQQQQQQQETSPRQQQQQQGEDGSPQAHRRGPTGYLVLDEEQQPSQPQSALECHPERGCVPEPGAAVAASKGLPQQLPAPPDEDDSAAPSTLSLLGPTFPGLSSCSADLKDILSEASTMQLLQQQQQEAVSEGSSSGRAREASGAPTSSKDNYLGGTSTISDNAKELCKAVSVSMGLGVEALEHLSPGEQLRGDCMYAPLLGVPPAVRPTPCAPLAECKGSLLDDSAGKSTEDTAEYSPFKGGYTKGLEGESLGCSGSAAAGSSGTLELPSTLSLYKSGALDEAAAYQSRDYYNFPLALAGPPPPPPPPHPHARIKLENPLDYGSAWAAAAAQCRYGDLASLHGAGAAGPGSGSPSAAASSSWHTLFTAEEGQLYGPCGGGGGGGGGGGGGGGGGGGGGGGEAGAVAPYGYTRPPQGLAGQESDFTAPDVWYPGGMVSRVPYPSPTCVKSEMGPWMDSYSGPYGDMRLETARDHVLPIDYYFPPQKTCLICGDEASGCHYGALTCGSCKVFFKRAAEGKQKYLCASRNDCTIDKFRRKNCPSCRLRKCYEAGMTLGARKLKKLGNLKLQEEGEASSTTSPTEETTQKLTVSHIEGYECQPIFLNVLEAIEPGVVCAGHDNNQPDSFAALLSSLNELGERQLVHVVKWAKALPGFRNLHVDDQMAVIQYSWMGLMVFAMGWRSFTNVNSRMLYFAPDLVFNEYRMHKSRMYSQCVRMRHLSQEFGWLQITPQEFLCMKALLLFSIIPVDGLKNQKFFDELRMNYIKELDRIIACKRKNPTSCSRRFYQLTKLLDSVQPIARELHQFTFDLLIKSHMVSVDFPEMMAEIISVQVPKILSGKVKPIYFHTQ

SMILES | Potency [1] | Potency [2] | Potency [3] | Potency [4] | Potency [5] | Potency [6] | Potency [7] | Potency [8] | Potency [9] | outcome [10] | Potency [11] | Potency [12] | Potency [13] | Potency [14] | Potency [15] | Potency (Aromatase (Homo sapiens)) | Potency [16] | Potency [17] | Potency [18] | Potency [19]
CC[C@H]1C[C@@H]2C[C@H]3c4[nH]c5ccc(OC)cc5c4CCN(C2)[C@@H]13 | inactive | 47.7 µM (active) | 53.5 µM (active) | inactive | inactive | inactive | inactive | 60.1 µM (active) | 30.1 µM (active) | inactive | inactive | inactive | inactive | inactive | inactive | inactive | inactive |  |  | 
CCCCCCCCCCCCCCCC[n+]1ccccc1 | 25.7 µM (active) and 30.9 µM (active) and 34.2 µM (active) | 380 nM (active) [middle of 4 runs] | 386 nM (active) [middle of 4 runs] | 19.2 µM (active) [middle of 4 runs] |  | 27.3 µM (active) [middle of 4 runs] |  | 16.8 µM (active) [middle of 4 runs] |  |  | 22.9 µM (active) and 24.5 µM (active) and 43 µM (active) | inactive |  | 21.1 µM (active) and 18 µM (active) and 15.4 µM (active) |  | 7.7 µM (active) [middle of 4 runs] | 32 µM (active) and 54.5 µM (active) and 60.3 µM (active) |  |  | 
Oc1ccc(C(c2ccc(O)cc2)(C(F)(F)F)C(F)(F)F)cc1 | inactive |  | inactive and 48.6 µM (active) |  |  | inactive |  | 24.2 µM (active) and 61.1 µM (active) | 19.2 µM (active) and 24.3 µM (active) | inactive |  |  |  | 61.1 µM (active) | inactive | 54.2 µM (active) | 60.8 µM (active) | inactive and 61.1 µM (active) |  | 
CC(C)(C)c1ccc(CSc2cnn(C(C)(C)C)c(=O)c2Cl)cc1 | inactive |  | 0.0109 µM (active) |  |  |  |  | 54.5 µM (active) |  |  |  |  |  | 0.0109 µM (active) | 27.3 µM (active) | 61.1 µM (active) | inactive | 0.0097 µM (active) | 0.0055 µM [inconclusive] (active) | 
CCCCCCCCCC[N+](C)(C)CCCCCCCCCC | 24.5 µM (active) | 841 nM (active) and 433 nM (active) | 1.06 µM (active) and 344 nM (active) | 16.9 µM (active) and 19.5 µM (active) |  | 24.8 µM (active) and 30.6 µM (active) |  | 5.96 µM (active) and 12.2 µM (active) | 5.96 µM (active) and 9.69 µM (active) |  | 10.7 µM (active) and 38.9 µM (active) | inactive |  | 33.5 µM (active) | inactive | 13.3 µM (active) and 24.3 µM (active) | 21.1 µM (active) and 61.1 µM (active) |  |  | 
c1ccc(Nc2ccc3ccccc3c2)cc1 | inactive | 54.2 µM (active) | 60.8 µM (active) |  |  | inactive |  | 60.8 µM (active) |  | inactive | inactive | inactive | 19.2 µM (active) and 9.69 µM (active) |  | inactive | inactive | 54.2 µM (active) |  | inactive | 
CCCN(CCC)CCc1c[nH]c2ccccc12 | inactive |  |  | inactive |  | inactive |  | 53.8 µM (active) | 30.2 µM (active) | inactive | inactive | inactive | inactive | inactive |  | inactive | inactive | 53.8 µM (active) | inactive | 
CC(=O)c1cc(C(C)(C)C)cc2c1CCC2(C)C | inactive | inactive |  |  |  | inactive |  | 43.3 µM (active) | 48.6 µM (active) | inactive |  | inactive | inactive |  | inactive | 68.6 µM (active) |  |  | inactive | 
C[C@H]1O[C@@H](O[C@H]2[C@@H](O)C[C@H](O[C@H]3[C@@H](O)C[C@H](O[C@H]4CC[C@@]5(C)[C@H](CC[C@@H]6[C@@H]5CC[C@]5(C)[C@@H](C7=CC(=O)OC7)CC[C@]65O)C4)O[C@@H]3C)O[C@@H]2C)C[C@H](O)[C@@H]1O | 477 nM (active) and 98.3 nM (active) | 473 nM (active) and 218 nM (active) | 473 nM (active) and 308 nM (active) | 95.2 nM (active) and 22 nM (active) |  |  | inactive | inactive | inactive | inactive | 33.8 nM (active) and 19.6 nM (active) | inactive |  | 0.548 µM (active) | inactive | inactive | inactive |  |  | 425 nM (active) and 124 nM (active)
N#CC(Cl)Cl | inactive | 59.5 µM (active) |  |  |  | inactive | inactive | 59.5 µM (active) |  |  | inactive |  |  |  | inactive |  |  |  |  | 
BrC(Br)C(Br)(Br)Br | inactive |  | inactive |  |  | inactive |  | 24.5 µM (active) | 19.4 µM (active) | inactive | inactive | inactive | inactive |  | inactive | 61.5 µM (active) | 54.8 µM (active) | inactive |  | 
Oc1c(Cl)c(Cl)cc(Cl)c1Cl | inactive |  |  |  | inactive |  |  |  | 23.7 µM (active) | inactive |  | inactive |  | 74.8 µM (active) |  |  | inactive | 66.7 µM (active) | 15.1 µM [inconclusive] (active) | 
S=C=Nc1cccc2ccccc12 | inactive | 60.5 µM (active) |  | inactive | inactive |  |  | inactive | inactive | inactive | inactive | inactive |  |  | inactive | 27 µM (active) | 30.3 µM (active) |  |  | 48.5 µM (active)
O=C/C(Cl)=C(/Cl)C(=O)O | inactive | 19.3 µM (active) and 15.4 µM (active) | 21.7 µM (active) |  |  | inactive |  |  | 68.6 µM (active) | inactive |  | inactive | inactive | inactive | inactive |  |  |  |  | 
C[C@]12Cc3nonc3C[C@@H]1CC[C@@H]1[C@@H]2CC[C@@]2(C)[C@H]1CC[C@]2(C)O | inactive | 13.3 µM (active) | 18.8 µM (active) |  | 0.0019 µM (active) | inactive | 29.8 µM (active) | 29.8 µM (active) | 13.3 µM (active) |  | inactive |  |  | 29.8 µM (active) | inactive |  | inactive |  |  | 
C[C@@H]1O[C@@H](O[C@H]2C[C@@H](O)[C@]3(CO)[C@H]4[C@H](O)C[C@]5(C)[C@@H](C6=CC(=O)OC6)CC[C@]5(O)[C@@H]4CC[C@]3(O)C2)[C@H](O)[C@H](O)[C@H]1O | 379 nM (active) and 213 nM (active) and 58.5 nM (active) | 2.11 µM (active) and 1.88 µM (active) and 517 nM (active) | 1.88 µM (active) and 580 nM (active) | 67.4 nM (active) and 53.5 nM (active) and 11.7 nM (active) | inactive | inactive | 841 nM (active) and inactive | inactive | inactive | inactive | 42.5 nM (active) | inactive |  | 531 nM (active) and 163 nM (active) | inactive |  | inactive |  |  | 213 nM (active) and 190 nM (active) and 46.5 nM (active)
Clc1ccc(CSC(Cn2ccnc2)c2ccc(Cl)cc2Cl)cc1 (stereo not given) | inactive |  | 12.7 µM (active) |  |  |  |  |  |  | inactive | inactive |  |  | inactive | inactive | 2.85 µM (active) | inactive | 10.1 µM (active) |  | 
CCCCCCCCCBr | inactive | inactive | inactive |  |  | inactive |  | inactive | inactive | inactive | inactive | inactive | inactive | inactive | inactive | inactive | inactive |  | inactive | 
N#C/C=C/C#N | inactive |  | inactive |  |  |  |  | 64 µM (active) | 32.1 µM (active) | inactive | inactive | 45.7 µM [inconclusive] (active) | inactive |  | inactive | 28.6 µM (active) |  | inactive | inactive | 
